Compound activity deposited in PubChem by National Center for Advancing Translational Sciences (NCATS).
In the library only some 6.3% were active in any assay of this set; here they are far more common.
TGFb inhibitor – qHTS for Inhibitors of TGF-b; HepG2 CAGA-GFP TGF-b/SMAD3 reporter, GFP fluorescence, 18 h; TGF-beta stimulated, 500 pg/mL final; Potency, µM (highest dose often 46.1 µM), hits mostly inhibitors; 410,000 tested, 1.2% active; AID 588855, 2011; also: nearly all actives have a fitted effect of over 65% in size
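Cell-based qHTS in HEPG2 carrying a CAGA-GFP Smad reporter; compounds added before 500 pg/mL final TGF-beta, 18 h incubation at 37 degrees C, GFP fluorescence quantified per cell by imaging cytometry.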
VP16 counter – VP16 counterscreen qHTS for inhibitors of ROR gamma transcriptional activity | Drosophila S2 Gal4-VP16 UAS-luciferase, luminescence, 20 h | Potency, µM (series often up to 53.6 µM), actives largely listed as inhibitors | 310,000 tested, 3.5% active;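 also: Gal4-VP16 expression switched on by copper sulfate through the metallothionein promoter; nearly all actives have a fitted effect of over 50% in size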
ATXN2 expr inh – Primary qHTS for Inhibitors of ATXN expression | HEK-293 ATXN2-luciferase reporter, luminescence, 24 h | Potency, µM (series often up to 57 µM), most hits filed as inhibitors | 360,000 tested, 0.72% active | AID 1745845, 2022; also: nearly all actives have a fitted effect of over 55% in size
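ATXN2-luciferase reporter cells (luciferase flanked by upstream and downstream ATXN2 gene portions) were treated 24 h at 37 °C with compounds at up to 57 uM. SteadyGlo luminescence gave expression; GF-AFC fluorescence gave viability.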
S2 tox – Viability Counterscreen for Primary qHTS for Inhibitors of ATXN expression | 400,000 tested, 0.49% active | S2 cells (HEK-293 line with an ATXN2-luciferase reporter) viability, CellTiter-Fluor protease fluorescence, 24 h | Potency, µM (titrated, usually from 56.7 µM), most hits filed as cytotoxic; also: nearly all actives have a fitted effect of over 40% in size
RORg inh – qHTS for inhibitors of ROR gamma transcriptional activity. Nuclear receptor ROR-gamma (Mus musculus), P51450. Drosophila S2 Gal4-RORgamma UAS-luciferase reporter, 20 h. Potency, µM (titrated, usually from 53.6 µM), actives largely listed as inhibitors. 310,000 tested, 5.4% active. AID 2551, 2010; also: nearly all actives have a fitted effect of over 60% in size
Target sequence (P51450 whole entry, looked up, the tested form may be a part): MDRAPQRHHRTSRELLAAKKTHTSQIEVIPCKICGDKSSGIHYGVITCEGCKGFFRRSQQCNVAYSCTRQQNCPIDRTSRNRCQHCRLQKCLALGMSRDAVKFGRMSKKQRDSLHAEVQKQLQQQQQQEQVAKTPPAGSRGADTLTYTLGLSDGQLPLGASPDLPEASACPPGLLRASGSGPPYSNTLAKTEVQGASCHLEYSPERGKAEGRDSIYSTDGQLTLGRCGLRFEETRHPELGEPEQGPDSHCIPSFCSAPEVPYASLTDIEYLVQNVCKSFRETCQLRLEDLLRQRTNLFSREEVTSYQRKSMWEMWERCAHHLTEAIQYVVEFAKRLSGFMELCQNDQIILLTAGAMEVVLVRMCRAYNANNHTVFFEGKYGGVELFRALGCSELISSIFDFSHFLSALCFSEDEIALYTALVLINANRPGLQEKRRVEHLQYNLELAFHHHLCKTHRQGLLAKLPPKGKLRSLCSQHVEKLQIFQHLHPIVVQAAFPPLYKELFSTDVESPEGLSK
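Stably transfected Drosophila Schneider cells are the test system, with ROR gamma fused to Gal4 and luciferase under UAS control; luminescence is read after 20 hr of 700 uM copper sulfate induction at ambient temperature.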
HepG2 tox-1 – qHTS for Inhibitors of TGF-b: Cytotox Counterscreen | HepG2 CAGA-GFP viability, ATP luminescence, 18 h | Potency, µM (series often up to 46.1 µM), most hits filed as cytotoxic | 410,000 tested, 0.76% active
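HepG2 CAGA-GFP cells (1000/well, DMEM with 1% FBS) received compound, then TGF-beta at 500 pg/mL final, and were incubated 18 hours at 37 degrees C. Viability was read by CellTiter-Glo luminescence. Media-only wells were set as complete cell-killing and DMSO as no toxicity.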
TGFb confirm – qHTS for Inhibitors of TGF-b: Confirmation of Cherry Picks. shares compounds with TGFb inhibitor. HepG2 CAGA-GFP TGF-b reporter, GFP fluorescence, 18 h; cells stimulated with TGF-beta, 500 pg/mL. Potency, µM (top dose mostly 46.1 µM), actives largely listed as inhibitors. 1,600 tested, 63% active. AID 720534, 2013; also: nearly all actives have a fitted effect of over 65% in size
HepG2 tox-2 – qHTS for Inhibitors of TGF-b: Cytotox Counterscreen for Cherry Picks; shares compounds with TGFb inhibitor; HepG2 CAGA-GFP viability, ATP luminescence, 18 h; cells stimulated with TGF-beta, 500 pg/mL; Potency, µM (titrated, usually from 46.1 µM), usual class: inhibitors; 1,600 tested, 27% active; AID 720535, 2013; also: nearly all actives have a fitted effect of over 70% in size
CCL64 TGFb inh – qHTS for Inhibitors of TGF-b: CCL64 Cells Orthogonal Assay for Cherry Picks | AID 720536, 2013 | shares compounds with TGFb inhibitor | 1,600 tested, 41% active | Potency, µM (series often up to 46.1 µM), most hits filed as inhibitors | CCL64 CAGA-GFP reporter, TGF-b stimulated, GFP fluorescence, 18 h; also: nearly all actives have a fitted effect of over 65% in size
COP TGFb inh – qHTS for Inhibitors of TGF-b: Hit Validation in HepG2 Cells using COP promoter | shares compounds with TGFb inhibitor | HepG2 COP-GFP TGF-b reporter, GFP fluorescence, 18 h; cells stimulated by added recombinant TGF-beta | Potency, µM (titrated, usually from 46.1 µM), hits mostly inhibitors | 1,600 tested, 3% active | AID 720537, 2013; also: nearly all actives have a fitted effect of over 70% in size
Hits are given with their value; . = inactive; ? = inconclusive; / = no result given; [ ] = dose if it differs, or a comment. Calls follow the shape of the dose curve; as a rule, active = well fitted curve in the direction sought with a large enough effect; inconclusive = small, poorly fitted or top-dose-only effect, or another doubt; inactive = no such curve, though single readings can be large; an effect the other way counts as inactive or inconclusive.

SMILES	TGFb inhibitor	VP16 counter	ATXN2 expr inh	S2 tox	RORg inh	HepG2 tox-1	TGFb confirm	HepG2 tox-2	CCL64 TGFb inh	COP TGFb inh
CCOc1ccc(CCN2C(=S)N([C@@H](Cc3ccc(O)cc3)CN3CCC[C@@H]3CN3C(=S)NC[C@@H]3CC(C)C)C[C@@H]2CC(C)C)cc1	4.47µM	/	?	?	/	.	?	.	16.4µM	.
COc1ccccc1-c1cc(C(F)(F)F)nc(S(=O)(=O)CCCC(=O)N2CCOCC2)n1	2.2µM	7.1µM	?	18µM	5.6µM	.	1.8µM	21µM	4.1µM	?
Cc1ccc(C(=O)Nc2cccc(C(F)(F)F)c2)cc1Nc1cncnc1	?	.	?	?	?	.	/	/	/	/
CCOc1nc(N=C(N)N)nc2c(C)cccc12	7.94µM	.	?	?	.	.	16.4µM	?	.	.
Cc1ccc(-c2nc3ccccn3c2Nc2ccccc2C)s1	.	/	.	.	/	.	/	/	/	/
O=C(COc1ccc(Cl)cc1Cl)NCCSc1ccc(Cl)cc1	16µM	.	.	.	.	.	?	?	?	.
COc1ccc2c(c1)CC(NC(=O)Nc1c(C)cc(C)cc1C)CO2 (configuration not stated)	.	/	/	/	/	.	/	/	/	/
C#CCN(C1CCCC1)S(=O)(=O)C=C	.	/	/	/	/	.	/	/	/	/
CCCCCCCCCC[n+]1cccc(Br)c1	?	/	/	/	/	.	/	/	/	/
O=C(CSC1=NCCS1)Nc1ccnc2ccccc12	?	4µM	.	.	.	.	10µM	.	.	.
O=C(Nc1cccc(NC(=O)c2cccs2)c1)c1ccc([N+](=O)[O-])o1	5.6µM	?	?	?	.	22µM	5.2µM	21µM	12µM	?
CCc1ccc(NC(=S)N2CCC(NC(=O)c3ccccc3)CC2)cc1	.	.	.	.	.	.	/	/	/	/
Cc1onc(-c2c(F)cccc2Cl)c1C(=O)c1ccccc1	.	.	.	.	.	.	/	/	/	/
CCC(=O)N1CCc2cc(S(=O)(=O)NCCC(=O)Nc3ccc(CC)cc3)ccc21	.	/	.	.	/	.	/	/	/	/
O=C(O)c1ccccc1C(=O)Nc1cccc([N+](=O)[O-])c1	.	.	/	.	.	.	/	/	/	/
CC(=NNC(=S)N1CCCCC1)c1ccccn1	0.631µM	/	/	?	/	.	1.3µM	?	0.651µM	.
CCOc1ccc(NC(=O)CSc2ncc(-c3ccc(F)cc3)n2Cc2ccco2)cc1	16µM	?	.	.	?	.	26µM	?	?	.
COc1cc(=O)n2c(c1C(=O)NCc1ccco1)CCN(C(=O)c1c(F)ccc(F)c1F)CC2	/	/	/	.	/	/	/	/	/	/
CCN(CC)C(=O)[C@H]1CC(CC(=O)NCc2cccc(C(F)(F)F)c2)C(=O)N2CCc3c([nH]c4ccccc34)[C@]12C (some centres not stated)	13µM	/	?	/	/	.	21µM	?	15µM	.
Cc1cccc(C)c1NC(=O)CCCSc1nnc(-c2ccc(F)cc2)n1-c1ccccc1	7.9µM	.	.	.	?	.	?	.	?	.
c1ccc2c(c1)CCc1ccccc1N2	/	/	.	.	/	/	/	/	/	/
CC(C)CCN1C(Nc2ccccc2)=NC[C@@H]1CC(C)C	.	.	.	.	.	.	/	/	/	/
CCN(CC)C(=O)[C@H]1C[C@H](CC(=O)NCc2cccc(C(F)(F)F)c2)C(=O)N2CCc3c([nH]c4ccc(Cl)cc34)[C@]12C	10µM	/	?	?	/	13µM	?	?	26µM	.
CCN(CC)C(=O)CSc1n[nH]c(=O)n1CCc1ccccc1	.	.	.	.	.	.	/	/	/	/
C/C(=N\NC(=O)c1ccccc1-n1cccc1)c1ccccn1	14.1µM	/	/	2.82µM	/	.	10.3µM	?	?	.
SMILES	TGFb inhibitor	VP16 counter	ATXN2 expr inh	S2 tox	RORg inh	HepG2 tox-1	TGFb confirm	HepG2 tox-2	CCL64 TGFb inh	COP TGFb inh
COc1ccc2c(CCNC(N)=S)c[nH]c2c1	?	.	.	.	.	.	/	/	/	/
Cc1cc(C)c(NC(=O)c2cc(C)nc3c2c(C)nn3-c2cccc(F)c2)c(C)c1	.	/	.	.	/	.	/	/	/	/
COc1cccc2c1C(=O)c1c(O)c3c(c(O)c1C2=O)C[C@@](O)(C(=O)CO)C[C@@H]3OC1CC(N)C(O)C(C)O1 (some centres not stated)	5.6µM	10µM	?	12µM	.[10 µM]	.	2.6µM	1.3µM	3.3µM	.
O=C1CC(c2ccccc2)Cc2[nH]c(=O)c(C(=O)O)cc21 (configuration not stated)	.	/	/	/	/	.	/	/	/	/
O=C(Nc1cccc(Cl)c1)Nc1sccc1-c1nc2ccccc2s1	.	.	.	/	?	.	/	/	/	/
CCCCC(C)(C)[C@H](O)C=C[C@H]1[C@H](O)CC(=O)[C@H]1CC=CCCCC(=O)O	/	/	.	/	/	/	/	/	/	/
CC(C)C[C@H]1CNC(=S)N1CC1CCCN1C[C@H](Cc1ccccc1)N1C[C@H](Cc2ccc(O)cc2)N(CC2CCCCC2)C1=S (some centres not stated)	8.9µM	/	.	.	/	.	6.5µM	.	21µM	.
COc1ccc(NC(=S)Nc2cc(C)cc(C)n2)cc1OC	.	?	.	.	.	.	/	/	/	/
Cc1nc2c(o1)C(=O)c1ccccc1C2=Nc1ccccc1	1.3µM	/	28µM	/	/	1.4µM	3.7µM	4.1µM	5.8µM	4.1µM
Cc1cc(C)cc(-n2ncc3c2CCCC3NC(=O)c2cc(C)n(C)n2)c1 (configuration not stated)	?	.	.	?	.	.	/	/	/	/
C[C@H](NC(=O)c1nc[nH]c1C(=O)NCCCCCNC(=O)OC(C)(C)C)C(=O)OC(C)(C)C	?	.	.	?	.	.	.	.	?	.
CCOc1cccc2sc(NC(=O)CCS(=O)(=O)c3ccccc3)nc12	14µM	.	.	.	.	.	12µM	23µM	18µM	?
